According to PMC4336329 (PLoS ONE, 2015):
About 14,000 (4.5%) of roughly 310,000 compounds showed an effect of 50% or more. The effect is printed as a negative number. The full list was thinned out, with strong results kept by preference.
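Note: peak tail current of the secondary pulse compared with the same well before compound.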

The compounds below were run against human ether-à-go-go-related gene (hERG) potassium channel (human, UniProt Q12809) (assay: primary screen, population patch clamp on CHO cells stably expressing hERG; higher = less effect of the substance).
human ether-à-go-go-related gene (hERG) potassium channel, sequence (Q12809 whole entry, looked up): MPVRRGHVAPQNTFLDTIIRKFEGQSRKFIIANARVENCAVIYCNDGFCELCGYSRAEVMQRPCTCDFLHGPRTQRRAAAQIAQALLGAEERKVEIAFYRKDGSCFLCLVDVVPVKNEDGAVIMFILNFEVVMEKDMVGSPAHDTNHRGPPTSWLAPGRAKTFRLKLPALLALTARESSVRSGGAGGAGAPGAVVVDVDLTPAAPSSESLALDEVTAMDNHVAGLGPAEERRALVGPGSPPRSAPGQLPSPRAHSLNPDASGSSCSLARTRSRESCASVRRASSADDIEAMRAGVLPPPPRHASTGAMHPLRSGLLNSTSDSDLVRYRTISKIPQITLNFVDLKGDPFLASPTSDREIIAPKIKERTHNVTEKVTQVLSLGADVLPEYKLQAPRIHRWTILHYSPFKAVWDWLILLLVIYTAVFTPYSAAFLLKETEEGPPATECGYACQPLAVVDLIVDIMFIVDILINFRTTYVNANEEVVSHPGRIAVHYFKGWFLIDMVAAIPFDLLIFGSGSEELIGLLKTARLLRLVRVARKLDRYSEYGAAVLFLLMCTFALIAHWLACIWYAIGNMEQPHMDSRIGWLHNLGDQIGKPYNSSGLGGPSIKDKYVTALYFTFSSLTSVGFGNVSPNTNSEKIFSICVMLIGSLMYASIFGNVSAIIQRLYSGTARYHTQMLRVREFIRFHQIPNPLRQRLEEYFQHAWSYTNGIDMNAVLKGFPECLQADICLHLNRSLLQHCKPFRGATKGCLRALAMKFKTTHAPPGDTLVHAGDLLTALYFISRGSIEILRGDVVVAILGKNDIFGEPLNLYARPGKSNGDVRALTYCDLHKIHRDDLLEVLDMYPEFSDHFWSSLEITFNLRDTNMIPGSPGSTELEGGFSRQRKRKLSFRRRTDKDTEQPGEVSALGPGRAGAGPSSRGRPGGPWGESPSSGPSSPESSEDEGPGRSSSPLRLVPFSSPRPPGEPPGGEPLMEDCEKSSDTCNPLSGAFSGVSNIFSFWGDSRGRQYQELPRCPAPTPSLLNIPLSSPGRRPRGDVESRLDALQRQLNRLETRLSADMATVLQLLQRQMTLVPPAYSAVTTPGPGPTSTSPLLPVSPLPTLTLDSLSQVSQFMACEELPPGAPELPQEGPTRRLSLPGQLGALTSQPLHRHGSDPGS
With `CCOC(=O)C1(Cc2ccccc2C)CCCN(S(C)(=O)=O)C1` (stereo not drawn) the “hERG current change (%, negative = inhibition) at 10uM” value was 16.5%. `Cc1cccc(C(=O)NC2CC3CCCC(C2)N3S(=O)(=O)c2ccccc2)c1` (stereo not drawn) was tested, and the “hERG current change (%, negative = inhibition) at 10uM” value was -77.2%. With `COc1cccc(CN2C(=O)CCC2(C)C(=O)NC2CCCCCC2)c1` (stereo not drawn) the “hERG current change (%, negative = inhibition) at 10uM” value was -11.7%. For `CCSc1nc2ccccc2n1Cc1cccc([N+](=O)[O-])c1`, the “hERG current change (%, negative = inhibition) at 10uM” value was -69.7%. `Cc1cccc2cc(CN(Cc3cccnc3)C(=O)c3ccccc3F)c(Cl)nc12` was tested, and the “hERG current change (%, negative = inhibition) at 10uM” value was -49.6%. `COc1cc(OC)nc(Oc2ccccc2C(=O)Oc2cccc(C)c2)n1` was tested, and the “hERG current change (%, negative = inhibition) at 10uM” value was 7.95%. With `O=C(CCc1ccccc1)Nc1cc(NC(=O)CCc2ccccc2)cc(C(=O)O)c1` the “hERG current change (%, negative = inhibition) at 10uM” value was -22%. For `O=C(CSc1nnc(NC(=O)c2ccco2)s1)NC1CCCC1`, the “hERG current change (%, negative = inhibition) at 10uM” value was 18.6%. In the case of `Nc1ccc2c(c1)COC2=O`, the “hERG current change (%, negative = inhibition) at 10uM” value is reported as 4.55%. `CCC(CC)C(=O)N1N=C(c2ccc(NS(C)(=O)=O)cc2)CC1c1ccccc1` (stereo not drawn) was tested, and the “hERG current change (%, negative = inhibition) at 10uM” value was -41.4%. `Br.COc1ccc(CNCc2ccc(F)cc2)c(OC)c1` was tested, and the “hERG current change (%, negative = inhibition) at 10uM” value was -79%. In the case of `c1ccc(Nc2nc(NCCN3CCOCC3)nc(Nc3ccccc3)n2)cc1`, the “hERG current change (%, negative = inhibition) at 10uM” value is reported as -15.2%. `Cc1ccccc1S(=O)(=O)Cc1ccc(C(=O)NCCCN2CCN(C)CC2)o1` was tested, and the “hERG current change (%, negative = inhibition) at 10uM” value was -1.6%. With `COc1ccc(CNCCC(c2ccc(OC(C)C)cc2)c2ccccc2OC)cc1` (stereo not drawn) the “hERG current change (%, negative = inhibition) at 10uM” value was -66.1%. `CCCc1cc(=O)[nH]c(SCC(=O)Nc2nonc2C)n1` was tested, and the “hERG current change (%, negative = inhibition) at 10uM” value was 4.4%. For `CCOC(=O)N1CCN(C(=O)CN(c2cccc(OC)c2)S(C)(=O)=O)CC1`, the “hERG current change (%, negative = inhibition) at 10uM” value was -5.17%. With `COc1ccc(CCN(C)CC(O)c2ccccc2)cc1OC.O=C(O)C(=O)O` (stereo not drawn) the “hERG current change (%, negative = inhibition) at 10uM” value was -32.2%. `CCCNC(=O)NC(=O)CSc1nnc(-c2ccncc2)n1CC` was tested, and the “hERG current change (%, negative = inhibition) at 10uM” value was 11.6%. For `Cc1ccc(Oc2ccc(C(=O)NC3CCSC3=O)cn2)cc1` (stereo not drawn), the “hERG current change (%, negative = inhibition) at 10uM” value was 12%. With `CCCOC(=O)C[N+](C)(C)CCOC1CC2CCC1(C)C2(C)C.[Br-]` (stereo not drawn) the “hERG current change (%, negative = inhibition) at 10uM” value was 13%. `O=C(C[n+]1cccc(O)c1)NCc1ccc(Cl)cc1.[Cl-]` was tested, and the “hERG current change (%, negative = inhibition) at 10uM” value was 24.2%. In the case of `Cc1nnc(C)c2c(C)n(Cc3ccc4c(c3)OCO4)c(C)c12`, the “hERG current change (%, negative = inhibition) at 10uM” value is reported as -71.4%. For `CCOc1cccc(CN2CCCC(N3CCc4cc(OC)c(OC)cc4C3)C2)c1O` (stereo not drawn), the “hERG current change (%, negative = inhibition) at 10uM” value was -39.3%. With `O=C1c2ccccc2N(Cc2ccc(Cl)cc2)C2=NCCN12` the “hERG current change (%, negative = inhibition) at 10uM” value was -13.5%. For `O=[N+]([O-])c1ccccc1NCc1ccc(Cl)cc1`, the “hERG current change (%, negative = inhibition) at 10uM” value was -19.5%. In the case of `O=C(CSc1nc2ccccc2s1)N1N=C(c2cccs2)CC1c1ccc(F)cc1` (stereo not drawn), the “hERG current change (%, negative = inhibition) at 10uM” value is reported as 0.782%. For `COC(=O)c1ccc2c(=O)[nH]c(CCl)nc2c1`, the “hERG current change (%, negative = inhibition) at 10uM” value was 10.7%. `O=C(O)C(=O)O.O=C(c1ccccc1)N1CCN(Cc2ccccc2)CC1` was tested, and the “hERG current change (%, negative = inhibition) at 10uM” value was -9.23%. `CCCC(=O)Nc1nnc(Cc2ccccc2)s1` was tested, and the “hERG current change (%, negative = inhibition) at 10uM” value was -0.72%. In the case of `O=C(/C=C/c1ccccc1)N(Cc1cccs1)C1CCS(=O)(=O)C1` (stereo not drawn), the “hERG current change (%, negative = inhibition) at 10uM” value is reported as -30.3%. For `COc1ccc(CNC(=O)CN2CCC(C(=O)c3ccc(OC)cc3)CC2)cc1`, the “hERG current change (%, negative = inhibition) at 10uM” value was -58%. With `Cc1c(C)n(CCCN(C)C)c2ncnc(Nc3ccc(F)cc3)c12` the “hERG current change (%, negative = inhibition) at 10uM” value was -50.8%. For `O=C1NC(=O)C2(Cc3ccccc3N3CCCC32)C(=O)N1c1cccc(Cl)c1` (stereo not drawn), the “hERG current change (%, negative = inhibition) at 10uM” value was -18.1%. For `C/C(CC(=O)Nc1ccc([N+](=O)[O-])cc1)=N/NC(=O)C1C2CCCCC21` (stereo not drawn), the “hERG current change (%, negative = inhibition) at 10uM” value was -21.7%. `Clc1ccc2c(c1)C(N1CCNCC1)Cc1ccccc1S2.O=C(O)/C=C\C(=O)O` (stereo not drawn) was tested, and the “hERG current change (%, negative = inhibition) at 10uM” value was -54.3%. For `CC(=O)c1cccc(NC(=O)CSc2ccc(-c3ccco3)nn2)c1`, the “hERG current change (%, negative = inhibition) at 10uM” value was 1.79%. For `CCOC(=O)/C(=C/c1ccc(F)cc1)NC(C)=O`, the “hERG current change (%, negative = inhibition) at 10uM” value was -7.91%. In the case of `O=C(Nc1cccc(Cl)c1N1CCCC1)c1ccc([N+](=O)[O-])o1`, the “hERG current change (%, negative = inhibition) at 10uM” value is reported as 9.6%. With `CCOc1ccc(CN(C)CC(=O)NCc2ccc(F)cc2)cc1` the “hERG current change (%, negative = inhibition) at 10uM” value was -74%. For `O=C(COc1ccc(-n2cnnn2)cc1)Nc1ccc(F)c(F)c1F`, the “hERG current change (%, negative = inhibition) at 10uM” value was 5.48%. With `COc1ccccc1NC(=O)c1ccc(N2CC3CC(C2)c2cccc(=O)n2C3)c(NC(=O)c2cccnc2)c1` (stereo not drawn) the “hERG current change (%, negative = inhibition) at 10uM” value was 6.33%. With `CC(=O)NCCC(=O)Nc1cc(S(=O)(=O)N2CCCCC2)ccc1Oc1cccc(C)c1` the “hERG current change (%, negative = inhibition) at 10uM” value was -68%. In the case of `CCOC(=O)CCc1c(C)nc2cc(-c3ccc(Cl)cc3)[nH]n2c1=O`, the “hERG current change (%, negative = inhibition) at 10uM” value is reported as -7.09%. For `c1ccc(-c2cnnn2-c2ccccc2)cc1`, the “hERG current change (%, negative = inhibition) at 10uM” value was 12.7%. `O=C(Nc1ccc2ncccc2c1)c1cc(Cl)ccc1Cl` was tested, and the “hERG current change (%, negative = inhibition) at 10uM” value was 12.6%.
